SMILES strings stand for the structures. Measured potencies and affinities stand elsewhere. Results filed as inconclusive are left out. Active and inactive are the calls of the source.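 Rule for the calls: active = a valid curve of falling signal whose half-effect concentration is at most ten times the top tested dose; inconclusive = flat curve at 30 to 70% inhibition, or poor fit; inactive = signal rise, flat within 30%, or potency beyond limit.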

Sequence of Scavenger receptor class B member 1 (Mus musculus) (Q61009 whole entry, looked up): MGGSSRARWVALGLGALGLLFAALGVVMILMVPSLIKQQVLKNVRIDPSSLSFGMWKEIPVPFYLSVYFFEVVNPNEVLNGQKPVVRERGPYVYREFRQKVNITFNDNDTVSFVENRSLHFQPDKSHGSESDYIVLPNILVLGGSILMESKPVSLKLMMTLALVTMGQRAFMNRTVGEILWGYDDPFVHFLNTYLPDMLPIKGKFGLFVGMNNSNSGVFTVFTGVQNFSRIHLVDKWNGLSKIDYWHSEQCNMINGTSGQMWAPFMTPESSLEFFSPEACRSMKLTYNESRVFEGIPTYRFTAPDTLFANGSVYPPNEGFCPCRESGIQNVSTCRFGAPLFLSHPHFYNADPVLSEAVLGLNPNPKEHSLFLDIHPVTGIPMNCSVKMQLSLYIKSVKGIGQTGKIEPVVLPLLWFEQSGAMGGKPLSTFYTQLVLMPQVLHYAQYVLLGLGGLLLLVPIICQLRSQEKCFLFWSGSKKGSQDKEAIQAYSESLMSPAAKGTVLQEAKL

This test has as its target Scavenger receptor class B member 1 (Mus musculus) (UniProt Q61009). Kind of test: mouse SR-BI DiI-HDL uptake blockers – ldlA[mSR-BI] cells, fluorescence, cherry pick, dose response (AID 493194).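 Note: CHO cells lacking LDL receptor and overexpressing mouse SR-BI; cellular uptake of fluorescently labeled HDL measured as cell fluorescence.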 Conditions: CHO ldlA[mSR-BI] DiI-HDL uptake fluorescence, 3 h; series mostly up to 35 µM.
Consider `CCOc1ccc(C(=O)Nc2ccc(S(=O)(=O)N3C[C@@H]4C[C@@H](C3)c3cccc(=O)n3C4)cc2)cc1`, for which the outcome was inactive.

Turning to `CCCCC(=O)Nc1nc(C)c(-c2csc(Nc3ccc(Cl)cc3)n2)s1`, the call was inactive.

As to `O=C1[C@@H]2Cc3c([nH]c4ccccc34)C(c3cccc([N+](=O)[O-])c3)N2C(=O)CN1CCCO` (stereo partly drawn), the outcome was inactive.

For the molecule `COc1ccc(OCCSc2nnc(-c3cccnc3)n2N)cc1`, the call was inactive.

As to `CC(C)[C@H](NC(=O)c1ccco1)C(=O)OCC(=O)c1ccc2c(c1)NC(=O)CO2`, the call was inactive.

For the molecule `O=C(NC1CCCCC1)C(c1ccc2ncccc2c1)N(Cc1ccco1)C(=O)c1ccc2c(c1)OCCO2` (stereo not drawn), the result was inactive.

Turning to `CNC(=O)c1ccc(Nc2nnc(-c3ccc(O)cc3)c3ccccc23)cc1`, the result was inactive.

With `CC(C)(C)OC(=O)N1CSC[C@H]1C(=O)NC[C@H](CC(=O)O)c1ccc(Cl)cc1`, the molecule was called inactive.

As to `CCOC(=O)c1c(C)n(-c2ccc(C)cc2)c2c(CC(C)=O)c(Br)c(OC)c(O)c12`, the molecule was classed as inactive.

Regarding `Cc1cc(C)nc(Nc2n[nH]c(-c3ccc(C(C)(C)C)cc3)n2)n1`, the outcome was inactive.

Take `Cc1sc(NC(=O)c2cccc([N+](=O)[O-])c2)c(C(N)=O)c1-c1ccc(C(C)(C)C)cc1`: the result was inactive.

Turning to `CCCCc1nnc(NC(=O)c2ccc(OCc3c(C)noc3C)cc2)s1`, the outcome was inactive.

On to `CCOC(=O)c1[nH]c2c(c1C)C(=O)CC(c1ccc(F)cc1)C2` (stereo not drawn), for which the molecule was classed as inactive.

`CCc1cc2c(=O)c(-c3ccc4c(c3)OCCO4)coc2cc1OS(C)(=O)=O`: the outcome was inactive.

With `Cc1nc2c(cnn2-c2ccccc2Cl)c(=O)n1-c1ccc(N2CCC(C)CC2)cc1`, the call was inactive.

As for `O=C(Nc1cccc(NC(=O)c2ccccc2Cl)c1)c1ccc(F)cc1`, the outcome was inactive.

In the case of `COc1ccc(COC(=O)c2ccc(Br)c(S(=O)(=O)N3CCOCC3)c2)cc1F`, the molecule was classed as inactive.

`Cc1ccsc1-c1nc(-c2ccccc2)c(-c2ccccc2)[nH]1`: the molecule was classed as inactive.

`CCOc1ccc(NC(=O)CN2CCN(CC(=O)Nc3ccc(OC)cc3)CC2)cc1`: the outcome was inactive.

With `CC(=O)c1ccc(N2CCN(C(=O)/C=C/c3ccc(S(=O)(=O)NCc4ccco4)cc3)CC2)cc1`, the outcome was inactive.

Turning to `CSc1nccc(-c2sc(SC)c(C#N)c2-c2ccccc2)n1`, the result was inactive.

On to `Cc1ccc(CNC(=O)c2ccc(N3CCC4(CC3)CC(c3cccc(Br)c3)=NO4)c([N+](=O)[O-])c2)cc1`, for which the call was inactive.

Consider `O=C(Nc1ccc(-c2nc3ccccc3o2)cc1)c1cc(-n2cnnc2)ccc1Cl`, for which the molecule was called inactive.

As to `O=C(/C=C/c1ccco1)Nc1cccc(NC(=O)/C=C/c2ccco2)n1`, the call was inactive.

As to `CCOC(=O)C(=O)Nc1nc(-c2ccc3c(c2)CCN3C(=O)C2CC2)c(C)s1`, the call was inactive.

For `COc1ccc(C2C(C#N)=C(N)N(c3ccccc3C#N)C3=C2C(=O)CCC3)cc1CN1CCCC1` (stereo not drawn), the call was inactive.

For the molecule `N#Cc1ccccc1S(=O)(=O)N1CCN(C(=O)C2CC(=O)N(c3ccc4c(c3)OCCO4)C2)CC1` (stereo not drawn), the molecule was classed as inactive.

As for `COc1ccccc1NC(=O)CN1CCN(CC(=O)Nc2ccc(OCc3ccccc3)cc2)CC1`, the result was inactive.

Consider `O=C(Nc1ccccc1)NC1CC2CCC(C1)N2Cc1nnnn1Cc1ccc2c(c1)OCO2` (stereo not drawn), for which the molecule was called inactive.

For `O=C(CSc1cn(CCNC(=O)c2cccs2)c2ccccc12)NCC1CCCO1` (stereo not drawn), the molecule was called inactive.

On to `CCOC(=O)N1CCN(CC(O)COC2CC(C)CCC2C(C)C)CC1` (stereo not drawn), for which the outcome was inactive.

With `COc1ccc(NC(=O)C2CCN(C(=O)c3ccc(OC)cc3)CC2)cc1`, the molecule was classed as inactive.

Regarding `CN(C)c1ccc(/C=C2\Oc3ccc(C#Cc4cccc(N)c4)cc3C2=O)cc1`, the call was inactive.

For `COc1ccc([C@H]2/C=C\CN(S(=O)(=O)c3ccc(C)cc3)[C@@H](C)C(=O)N2Cc2ccc(F)cc2)cc1`, the molecule was called inactive.

With `O=C(OCc1ccccc1)N1CCC2CC1c1cc(-c3ccc(F)cc3)ccc12` (stereo not drawn), the molecule was called inactive.

Turning to `CC(=O)c1c(C)[nH]c(C(=O)Nc2ccc(C)c(S(=O)(=O)Nc3ccc(C)cc3C)c2)c1C`, the molecule was classed as inactive.

Consider `COc1ccc(NC(=O)c2ccc3c(c2)CCN3S(=O)(=O)c2ccccc2)cc1`, for which the molecule was classed as inactive.

As for `COc1ccc(C(=O)N2CCN(c3ccc([N+](=O)[O-])c(NCCc4ccc(OC)c(OC)c4)c3)CC2)cc1`, the molecule was classed as inactive.

For the origin of these results see PubChem BioAssay AID493194 (Broad Institute, 2011).
